From PubChem BioAssay
Rows were chosen to be rich in hits. Some 1.8% of all compounds tested hit in one or more screens of this group.
ClpP mod – qHTS Assay for Activators of ClpP; ATP-dependent Clp protease proteolytic subunit (Bacillus subtilis (strain 168)), P80244; purified B. subtilis ClpP, FRET peptide cleavage, 20 min; Potency, µM (series often up to 57.5 µM); 340,000 tested, 1.9% active; AID 651965, 2013; active = well fitted falling curve with a large enough effect; inconclusive = small, poorly fitted or top-dose-only effect; inactive = no such curve, though single readings can be large or run the other way; note: the source files actives as falling curves though it sought activators and does not explain the sign; nearly all actives have a fitted effect of over 65% in size
Target sequence (P80244 whole entry, looked up): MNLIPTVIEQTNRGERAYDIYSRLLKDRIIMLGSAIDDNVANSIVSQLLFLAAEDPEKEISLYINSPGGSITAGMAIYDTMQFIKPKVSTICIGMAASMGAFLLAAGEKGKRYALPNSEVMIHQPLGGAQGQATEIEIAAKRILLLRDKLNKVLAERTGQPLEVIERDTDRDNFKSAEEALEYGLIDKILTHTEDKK
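ClpP 10 microg/mL final, pH 8 Tris/KCl buffer with BSA, glycerol, Tween-20; compound pinned in; FRET-FV substrate; RT 20 min; Ex320/Em430; ΔFRET vs ADEP 5.8 microM, DMSO, no enzyme.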
Mito fusion act – inhibitors of mitochondrial division or activators of mitochondrial fusion; S. cerevisiae fusion-defective mutant growth rescue, CellTiterGlo 48 h; Potency, µM (top dose mostly 46.1 µM), hits mostly activators; 320,000 tested, 0.23% active; note: nearly all actives have a fitted effect of over 45% in size
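S. cerevisiae fusion-defective temperature-sensitive mutants (e.g. fzo1-1, mgm1-5) grown 48 h at 37C in YPEG (ethanol/glycerol non-fermentable) medium with 23 nl compound per well; growth rescue read as CellTiterGlo luminescence.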
GRP78 ERSR act – ER stress response induction in glioma; U87-MG GRP78 promoter luciferase reporter, 16 h; Potency, µM, hits mostly activators; 420,000 tested, 0.02% active; note: series mostly up to about 76 µM; nearly all actives have a fitted effect of over 35% in size
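ERSR induction read as luciferase luminescence (Bright-Glo, 10 min at room temperature) in stably transfected human U87-MG glioma cells exposed to compounds for 16 h, using GRP78 as sensor.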
MBNL1 CUG block – MBNL1-poly(CUG) RNA binding inhibition; 280,000 tested, 0.036% active; TR-FRET MBNL1-His/biotin-(CUG)12 binding, 665/545 ratio; Q9NR56; Potency, µM (titrated, usually from 57.5 µM), hits mostly inhibitors; active = well fitted inhibition curve with a large enough effect in the signal ratio, with a control signal flat, not every such curve was filed as active; inconclusive = small, poorly fitted or top-dose-only effect, or effect the other way, or a change in a side signal; inactive = no such curve, though single readings can be large or run the other way; the % refers to the signal ratio
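Compounds (final 92 nM to 58 uM) are added to His-tagged MBNL1 and biotin-(CUG)12, then terbium anti-His antibody and streptavidin-XL665 (5 nM final). After 60 min at room temperature, the 665/545 nm ratio is read.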
TCR act – activates T cell receptor signaling; primary human leukocytes, anti-CD3, IL-2 HTRF, 48 h; Potency, µM (doses to about 9.22 µM), usual class: activators; 330,000 tested, under 10 active; AID 504894
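IL-2 release read by HTRF sandwich (Eu cryptate donor, d2 acceptor, 665 nm emission) after 48 hr exposure of primary human leukocytes to compound together with anti-CD3 beads in the absence of co-stimulatory signals.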
AT treatment – potential ataxia-telangiectasia treatments restoring KAP-1 phosphorylation; 320,000 tested, 0.19% active; Potency, µM (doses to about 57.5 µM), hits mostly activators; AID 485349; F2112 A-T fibroblasts, KAP-1 phosphorylation AlphaLISA; neocarzinostatin DNA damage 30 min before lysis; note: nearly all actives have a fitted effect of over 45% in size
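hTERT-immortalized A-T patient fibroblasts (F2112), 500 cells/well in OPTI-MEM, 1% FBS, got compounds for 60 min, then NCS for 30 min at 37C. Lysates were then assayed for phospho-KAP-1 by AlphaLISA (anti-pKAP1 donor, anti-KAP1 acceptor beads), 6 hr at 25C.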
A number is an active result. Unless noted, calls come from the whole dose curve; as a rule, active = well fitted curve in the direction sought with a large enough effect; inconclusive = small, poorly fitted or top-dose-only effect, or another doubt; inactive = no such curve, though single readings can be large; an effect the other way counts as inactive or inconclusive.

How did CCCCNc1ccc(/C=C2\C=Cc3ccccc32)cc1 do in these assays?
ClpP mod: inactive; GRP78 ERSR act: inactive

Results for COc1nc(-c2ccccc2)cc(-c2ccc(OC)c(OC)c2)n1 ?
ClpP mod: 22.4µM; Mito fusion act: inactive; GRP78 ERSR act: inactive; MBNL1 CUG block: inactive; TCR act: inactive; AT treatment: inconclusive

Results for CCCCCCCCOc1ccc(C2OC34CCCCC3C(C#N)(C#N)C2(C#N)C(=N)O4)cc1 (stereo unspecified) ?
ClpP mod: 20µM; Mito fusion act: inactive; GRP78 ERSR act: inactive; MBNL1 CUG block: inconclusive; TCR act: inactive; AT treatment: inactive

Results for Cc1ccc(CN2CCC(C3(c4ccccn4)NC(=O)N(CC4CCCO4)C3=O)CC2)cc1C (stereo unspecified) ?
GRP78 ERSR act: inactive

How did CCCSc1nc(N)c2c3c(sc2n1)CN(C)CC3 do in these assays?
ClpP mod: inconclusive; Mito fusion act: inactive; GRP78 ERSR act: inactive; MBNL1 CUG block: inactive; TCR act: inactive; AT treatment: inactive

What do the screens show for `CCCCn1c(=O)c(Cc2ccccc2)c(O)c2ccccc21`?
ClpP mod: 14.1µM; Mito fusion act: inactive; GRP78 ERSR act: inactive; MBNL1 CUG block: inactive; TCR act: inactive; AT treatment: inactive

What do the screens show for `Cc1ncc2c(c1CNC(=O)c1ccc3c(c1)OCO3)CCN(C(=O)c1cn3ccccc3n1)C2`?
GRP78 ERSR act: inactive

How did Cc1cccc(C)c1OC(=O)CSc1nnc(-c2ccc3c(c2)OCO3)o1 do in these assays?
ClpP mod: 25µM; GRP78 ERSR act: inactive

How did Cc1oc2c(CN3CCCCC3)c(O)ccc2c(=O)c1-c1ccc(Br)cc1 do in these assays?
Mito fusion act: inactive; GRP78 ERSR act: inactive; MBNL1 CUG block: inactive; TCR act: inactive; AT treatment: inactive

Results for C[C@@]12CCC=C[C@H]1[C@H](c1ccc(/C=C/c3ccccc3)cc1F)N(Cc1ccccc1)C2=O ?
ClpP mod: inactive; Mito fusion act: inactive; GRP78 ERSR act: inactive; MBNL1 CUG block: inactive; TCR act: inactive; AT treatment: 40µM

Results for CC(=O)Nc1ccc(NC(=O)c2oc3c(c2C)-c2nn(Cc4ccccc4Cl)cc2CC3)cc1 ?
ClpP mod: 20µM; GRP78 ERSR act: inactive

What do the screens show for `CCN(CC)c1nc(N)c2c(N)nc(OC)cc2c1C#N`?
ClpP mod: inactive; GRP78 ERSR act: inactive; TCR act: inactive

Results for CC(C)Oc1ccc(C(=O)NC2(C(F)(F)F)NC(=O)N(CCCc3ccccc3)C2=O)cc1 (stereo unspecified) ?
ClpP mod: inactive; Mito fusion act: 20µM; GRP78 ERSR act: inactive; MBNL1 CUG block: inactive; TCR act: inactive; AT treatment: inactive

What do the screens show for `COC(=O)c1cc(CNC(=O)c2ccc3ncccc3c2)cc(NC(=O)c2ccccc2Cl)c1`?
GRP78 ERSR act: inactive

What do the screens show for `CN1CCc2c(sc3nc(SCC(N)=O)n(-c4ccccc4)c(=O)c23)C1`?
ClpP mod: 28.2µM; Mito fusion act: inactive; GRP78 ERSR act: inactive; MBNL1 CUG block: inconclusive; TCR act: inactive; AT treatment: inactive

How did COc1cc2nc(N3CCCCC3)nc(NC3CCN(Cc4ccccc4)CC3)c2cc1OC do in these assays?
ClpP mod: inactive

Results for CCN(CC)C(=O)N1CCN(/[N+]([O-])=N/Oc2ccc([N+](=O)[O-])cc2[N+](=O)[O-])CC1 ?
GRP78 ERSR act: inactive

What do the screens show for `COc1cccc(/C=C/C(=O)OCC(=O)c2c(N)n(C)c(=O)n(C)c2=O)c1`?
ClpP mod: 25.1µM; Mito fusion act: inactive; GRP78 ERSR act: inactive; TCR act: inactive; AT treatment: inactive

How did COc1cc(C=CC(=O)OCC=Cc2ccc3c(c2)OCO3)cc(OC)c1OC do in these assays?
ClpP mod: 28.2µM; GRP78 ERSR act: inactive; TCR act: inactive
